PubChem BioAssay AID602233 (National Center for Advancing Translational Sciences (NCATS), 2012)
Out of some 380,000 compounds screened, about 170 (0.045%) were called active. The sample holds actives, similar compounds and a random draw of the others, so the mix is not that of the screen. Calls follow the shape of the dose curve; as a rule, active = well fitted inhibition curve with a large enough effect; inconclusive = small, poorly fitted or top-dose-only effect; inactive = no such curve, though single readings can be large or run the other way.

These molecules were tested against Phosphoglycerate kinase, glycosomal (Trypanosoma brucei brucei) (UniProt P07378) (assay: qHTS Assay to Find Inhibitors of Phosphoglycerate Kinase). Conditions: PGK/GAPDH coupled, Kinase-Glo luminescence, 60 min; series mostly up to 57.5 µM; activity change, negative = inhibition: at the top concentration.
Phosphoglycerate kinase, glycosomal (Trypanosoma brucei brucei), sequence (P07378 whole entry, looked up): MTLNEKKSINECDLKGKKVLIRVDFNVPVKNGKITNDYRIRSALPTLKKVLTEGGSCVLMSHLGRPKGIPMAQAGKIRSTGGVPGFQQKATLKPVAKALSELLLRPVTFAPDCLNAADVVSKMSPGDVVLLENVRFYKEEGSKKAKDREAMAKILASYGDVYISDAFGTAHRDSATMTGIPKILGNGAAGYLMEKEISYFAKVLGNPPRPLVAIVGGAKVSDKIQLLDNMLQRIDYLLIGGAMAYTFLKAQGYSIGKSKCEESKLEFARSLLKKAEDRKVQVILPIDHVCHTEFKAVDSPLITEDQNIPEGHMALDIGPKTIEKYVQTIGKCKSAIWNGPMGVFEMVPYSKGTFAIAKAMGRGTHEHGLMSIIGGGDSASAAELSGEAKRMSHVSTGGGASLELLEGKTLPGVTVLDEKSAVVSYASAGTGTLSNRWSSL
From the text: Several species of the Trypanosomatidae family of parasitic protozoans cause a spectrum of diseases throughout the tropical and subtropical world. Sleeping sickness, caused by two subspecies of Trypanosoma brucei, is endemic to areas of sub-Saharan Africa, while Chagas disease, a manifestation of Trypanosoma cruzi infection, is prevalent throughout Central and South America. In addition, many species of Leishmania are responsible for a range of cutaneous and visceral diseases, causing ulcers, destructive lesions and kalaazar, a lethal infection of the viscera. Collectively, these organisms infect 30 million people worldwide (~500 million live in endemic areas), and account for ~130,000 deaths annually. Given their debilitating and prevalent nature, trypanosomatid parasites impose a heavy medical, economic and social burden on entire populations, primarily in the developing world. The problem is further exacerbated by the fact that existing treatments have progressed little in the past 50 years, and current drugs show high toxicity and poor efficacy. […] Blood-stream stages of T. brucei are entirely dependent on glycolysis as a source of ATP, and the tricarboxylic acid cycle and oxidative phosphorylation are both repressed. Glycolysis in axenically cultured T. cruzi, representing the intracellular pathogenic stage, is also essential for these parasites. […] Previous studies have shown that the glycolytic enzyme, phosphoglycerate kinase (PGK), is a viable target for drugs to kill these parasites. […] NIH Molecular Libraries Probe Production Network [MLPCN] NIH Chemical Genomics Center [NCGC] MLPCN Grant: R03 MH093212 PI Name: Malcolm Walkinshaw, University of Edinburgh
3ul of substrate/PGK buffer (columns 1,2,5-48) are dispensed into Greiner white solid bottom 1536-well assay plates; columns 3-4 receive only TEA buffer as 0x PGK controls. Compounds are then transferred via Kalypsys pin tool equipped with 1536-pin array (10nl slotted pins, V&P Scientific, San Diego, CA). Following addition of compound, 1ul of GAPDH (100nM final concentration, all columns) is added to initiate the reaction (this upstream coupling enzyme is necessary for in-well production of PGK substrate, 1,3-bisphosphoglycerate (1,3-BPG), which is unstable and not commercially available). The plates are then incubated at room temperature for 60 minutes. Kinase-Glo Plus reagent is added (2ul) and plates incubated for 10 minutes, before being transferred to a ViewLux high-throughput CCD imager (PerkinElmer) wherein single end-point measurements of luminescence are acquired using a clear filter. All reagents are diluted in an assay buffer consisting of 100mM TEA (pH 7.6), 5mM MgCl2 and 0.01% Tween-20.
% is scaled to controls: 0 for no effect and ±100 for the full control effect.
Also: nearly all actives have a fitted effect of over 60% in size.

Activity change, negative = inhibition, inactive:
Cc1ccc(CN2C(=O)SC(Nc3ccccc3)C2=O)cc1 (configuration not stated) -1.1%
COc1ccc(N2CCN(C(=O)c3c(C)oc4nc(C)nc(N5CCCC5)c34)CC2)cc1 -3.22%
Cc1ccccc1OCc1ccc(-c2nc(C#N)c(N3CCCCC3)o2)o1 -5.61%
COc1ccc(OC)c2sc(N3CCN(C(=O)C4COc5ccccc5O4)CC3)nc12 (configuration not stated) 0.972%
O=C(Cn1cc(SCc2cccc(Cl)c2)c2ccccc21)N1CCCCC1 8.44%
Cc1nn(C(=O)c2c(F)cccc2F)c(C)c1S(=O)(=O)N1CCOCC1 -7.86%
CCc1ccc(NC(=O)N2CCN(C(=O)c3nsc4ccccc34)CC2)cc1 6.83%
O=C(Cn1c(=O)n(Cc2cccs2)c(=O)c2cccnc21)Nc1ccc(F)cc1 9.96%
COc1ccc(-c2c(C)nn3c(N4CCC(C(=O)NCCC(C)C)CC4)cc(C)nc23)cc1OC 0.974%
CCOC(=O)C(Cc1ccccc1)NC(=O)CCc1c(C)nc2c(c(C)nn2-c2ccc(C)c(C)c2)c1C (configuration not stated) -8%
O=C(NCc1ccc2c(c1)CCN2C(=O)c1ccccc1)c1ccccc1 -1.54%
COc1ccc(CCNc2ncnc3onc(-c4ccc(Cl)cc4)c23)c(OC)c1 -1.45%
CCOC(=O)c1oc2ccc(S(=O)(=O)n3nc(-c4ccccc4OC)cc3N)cc2c1C -7.27%
CCc1ccc(CNC(=O)c2cc3cc4ccc(OC)cc4nc3o2)cc1 -5.03%
CCc1ccccc1NC(=O)CSc1nnc(-c2ccccc2)c(-c2ccccc2)n1 9.96%
CN(Cc1ccccc1)c1ncnc2onc(-c3ccc(F)cc3)c12 -9.68%
O=C(CC1N=C2c3ccccc3N=C(SCc3cccc(Cl)c3)N2C1=O)NCc1ccc2c(c1)OCO2 (configuration not stated) 1.41%
O=C(CCC(=O)N1CC2CCCN2c2ccccc21)NCc1ccccc1Cl (configuration not stated) -2.17%
CC(C)(C)OC(=O)N1CCC(c2c(C(=O)Nc3ccc4c(c3)OCO4)cnn2-c2ccccc2)CC1 -5.35%
COc1cc(NS(=O)(=O)c2ccc3c(c2)OCC(C(=O)N2CCCC2)O3)cc(OC)c1 (configuration not stated) -5.79%

outcome, inactive:
Cc1ccc(C(=O)N2c3ncnn3C3(CCCCC3)[C@@H]3CCCC[C@@H]32)cc1
CC(C)c1ccc(NC(=O)CN(C)S(=O)(=O)c2ccc3c(c2)c(=O)n(C)c(=O)n3C)cc1
COc1ccc(S(=O)(=O)NCCSc2nnnn2-c2ccccc2)cc1
O=C(CSc1nc2ccccc2nc1Cc1ccccc1)N1CCCCC1
CCOc1ccc(NC(=O)c2c(NC(=O)Cc3ccccc3)sc3c2CCCCC3)cc1
CSc1ccc(NC(=O)Cn2nnnc2-c2ccccc2F)cc1
COc1ccc(-c2cn3c(n2)sc2cc(C(=O)Nc4ccc(F)cc4)ccc23)cc1
